Where “and” joins values, the source holds several entries; their conditions need not be identical. Identical values can stand only once. Where a SMILES comes first, the peptide text is derived from it.
Columns and labels:
[1] = system: Botulinum neurotoxin type F light chain protease (Clostridium botulinum); test: Botulinum neurotoxin type F light chain protease inhibition, multiplex microsphere flow cytometry, validation set (AID 588459); conditions: multiplex microsphere protease substrate cleavage assay, at 10 µM, stronger effect = higher value
[2] = molecular target: Botulinum neurotoxin type A (Clostridium botulinum) (UniProt P0DPI0); test: BoNT/A light chain protease inhibitors, biochemical, multiplex microsphere flow cytometry, validation set (AID 588460); conditions: at 10 µM, stronger effect = higher value
[3] = molecular target: Lethal factor (Bacillus anthracis) (UniProt P15917); test: Lethal factor protease inhibitors, Bacillus anthracis, multiplex microsphere cleavage assay, validation set (AID 588461); conditions: flow cytometry, at 10 µM, stronger effect = higher value

Measured: inhibition

CCOc1cc2oc(=O)c3c(c2cc1Cl)CCC3
inactive: [1] 3% | [2] -0.7% | [3] -2.7%

CN(C)c1ccc(C(CN)c2c[nH]c3ccccc23)cc1 (stereo not given)
inactive: [1] -5.8% | [2] -1.5% | [3] -3.4%

CC(C)CC(NC(=O)c1cccc(Cl)c1)C(=O)O (stereo not given)
inactive: [1] -4.2% | [2] -2.6% | [3] 0.4%

COc1cc(Cc2cnc(N)nc2N)cc(OC)c1OC
inactive: [1] 4.4% and 6.3% | [2] 0% and -0.2% | [3] -0.1% and 0.6%

N/C(Cc1ccc(Cl)cc1Cl)=N\OC(=O)c1ccc(Br)o1
inactive: [1] -0.8% | [2] -2.5% | [3] -7.4%

COc1ccc2c(c1)c(=O)oc1cc3occ(C(C)(C)C)c3cc12
inactive: [1] 1.2% | [2] 1.4% | [3] 6.9%

COc1ccc(C2OC[C@H]3O[C@H](O)[C@H](NC(C)=O)[C@@H](O)[C@@H]3O2)cc1 (stereo not given in full)
inactive: [1] -3.6% | [2] -1.7% | [3] -9.6%

CC(=O)O[C@H]1CSC[C@H]1NC(=O)c1ccccc1
inactive: [1] -2.6% | [2] -1.2% | [3] -4.4%

COCc1cc(=O)[nH]c(Nc2nc3ccccc3o2)n1
inactive: [1] -3.7% | [2] -0.7% | [3] 0.7%

CC1CC(OC(=O)C(O)c2ccccc2)CC(C)(C)N1C (stereo not given)
inactive: [1] -2.4% | [2] -1.7% | [3] -6.1%

CCc1cc(=O)oc2cc3occ(-c4ccc(OC)c(F)c4)c3cc12
inactive: [1] 2.2% | [2] -0.9% | [3] -2.7%

COc1c2occc2c(OC)c2c(=O)cc(C)oc12
inactive: [1] -0.3% | [2] -1.1% | [3] 4.5%

NCCOc1ccccc1OCCN
inactive: [1] 1.6% | [2] -0.4% | [3] -4.4%

COc1cccc(/C=C/C(=O)c2c(O)cc(C)oc2=O)c1O
inactive: [1] 7% | [2] 1.7% | [3] 5.4%

CC(=O)c1c(N)nc2n(c1=O)CCCCC2
inactive: [1] -2.9% | [2] -1% | [3] -2.9%

COc1cccc(N2C(=O)CC(c3c[nH]c4ccccc34)C2=O)c1 (stereo not given)
inactive: [1] 1.4% | [2] 2.4% | [3] -2%

CN(CCO)CC(O)Cn1cnc2c1c(=O)n(C)c(=O)n2C (stereo not given) (tested in a mixture with another compound)
inactive: [1] -0.4% | [2] 1.1% | [3] -3.6%

CN(C)C(=O)C12CCC(C)(c3nc4ccccc4nc31)C2(C)C (stereo not given)
inactive: [1] -1.3% | [2] -1.5% | [3] 1.8%

N=C(N)c1ccc(OCCCCCOc2ccc(C(=N)N)cc2)cc1
inactive: [1] 0.7% | [2] -1.6% | [3] -2.7%

N=c1c[n+](N2CCOCC2)[n-]o1
inactive: [1] -6.3% | [2] 0.1% | [3] 0.2%

Cc1cccc(Nc2ccccc2C(=O)O)c1C
inactive: [1] -3.6% | [2] -1.1% | [3] -6%

CC(=O)NC(CC(C)C)C(=O)NC(Cc1ccccc1)C(N)=O (stereo not drawn) (Ac-Leu-Phe-NH2; configuration not given here)
inactive: [1] 3.1% | [2] 0.2% | [3] -1.4%

COc1ccc(C(=O)c2oc3ccc(Br)cc3c2NC(C)=O)cc1
inactive: [1] 0.3% | [2] -1.1% | [3] -3.6%

COc1ccc(C(=O)NCCC2=CCCCC2)cc1[N+](=O)[O-]
inactive: [1] -5.9% | [2] -1.5% | [3] -4.6%

Cc1nc(NC(CC(C)C)C(=O)O)c2nc(C)oc2n1 (stereo not given)
inactive: [1] 1.1% | [2] 1.1% | [3] -5.4%

O=C(O)c1ccccc1OCCOc1ccccc1
inactive: [1] 3.5% | [2] 2.5% | [3] 7.2%

CC(CCCC(C)(C)O)NC(=O)c1ccc(OC2CCN(C(=O)C3CC3)CC2)cc1 (stereo not given)
inactive: [1] 0.1% | [2] 0.7% | [3] 1%

N=C1C(c2ccccc2)=C(O)CN1CCCO
inactive: [1] -2.6% | [2] -1.3% | [3] -5%

COc1cc(CC(=O)NCCc2ccc(S(N)(=O)=O)cc2)cc(OC)c1OC
inactive: [1] 4.1% | [2] 1.6% | [3] 6.5%

O=C(/C=C/c1ccc2c(c1)OCO2)NCc1ccc(F)cc1
inactive: [1] -14.5% | [2] -2.4% | [3] -3.4%

COc1cc(NC(=O)N[C@@H](Cc2ccccc2)C(=O)O)cc(OC)c1
inactive: [1] 1.2% | [2] 0.4% | [3] -2.8%

COc1cc2cc(C(=O)O)n(C)c2c(OC)c1OC
inactive: [1] 1.3% | [2] -0.4% | [3] 1.2%

C1CCC(C(CC2CCCCN2)C2CCCCC2)CC1 (stereo not given)
inactive: [1] -7.7% | [2] 0.4% | [3] -14.1%

O=C(O)CCn1c(=S)n(CCC(=O)O)c2ccccc21
inactive: [1] 2.7% | [2] 0.3% | [3] 3.1%

Cc1c(CCOC(=O)CC23CC4CC(CC(C)(C4)C2)C3)sc[n+]1Cc1ccc([N+](=O)[O-])cc1
inactive: [1] -3.1% | [2] 1.6% | [3] -4.8%

COc1ccc(/C=C/C(=O)NC(=S)NN2CCCCC2c2cccnc2)cc1 (stereo not given)
inactive: [1] 3.7% | [2] 1.8% | [3] -3.5%

CN(C)CCCNc1ncnc2c1cnn2-c1ccccc1
inactive: [1] 0.3% | [2] -0.3% | [3] -4%

O=C(CN1C(=O)c2ccccc2C1=O)Nc1cccc([N+](=O)[O-])c1
inactive: [1] -5.7% | [2] -0.9% | [3] -2%

CC(C)C12CN3CC(C(C)C)(CN(C1)C3c1ccccc1)C2O (stereo not given)
inactive: [1] 1.7% | [2] 1.2% | [3] 7%

C/C(NC(=O)c1cccs1)=C1\C(=O)C[C@@H]2[C@H]1C2(C)C
inactive: [1] 3% | [2] 0.5% | [3] 3.4%

COC(=O)c1sccc1NC(=O)Nc1ccccc1F
inactive: [1] -1.2% | [2] -1.3% | [3] 1.2%

COc1cccc(C2CC(=O)C3=C(C2)Nc2ccccc2N(C(=O)CCC(=O)O)C3c2ccc(F)cc2)c1 (stereo not given)
inactive: [1] 1.3% | [2] 0.4% | [3] 5.1%

O=C(CCc1ccccc1)Nc1ccccc1C(F)(F)F
inactive: [1] 0.7% | [2] -0.1% | [3] 0.5%

O=C(Oc1cccccc1=O)c1ccccc1
inactive: [1] 1.1% | [2] -1.5% | [3] 0.9%

COc1ccc2oc(-c3ccco3)cc(=O)c2c1
inactive: [1] 3% | [2] -0.8% | [3] -7%

CCN(CC)c1ccc(C2=NNC(=O)CC2C)cc1[N+](=O)[O-] (stereo not given)
inactive: [1] -2.1% | [2] -0.3% | [3] -6.2%

OCC1(CCOc2ccccc2)CCN(CCCn2cccn2)CC1
inactive: [1] -0.5% | [2] -1% | [3] -1.4%

O=Cc1ccccc1Oc1ccccc1
inactive: [1] 0.2% | [2] -2.2% | [3] -0.3%

CCn1c2ccccc2c2cc(CC(N)=O)ccc21
inactive: [1] -5.5% | [2] -0.6% | [3] -0.1%

Nc1cccc2c1nnn2C1OC(CO)C(O)C(O)C1O (stereo not given)
inactive: [1] 0.7% | [2] 0.1% | [3] 3.5%

COC(=O)c1cc(OC)c(OC)c(OC)c1[N+](=O)[O-]
inactive: [1] 1.9% | [2] 0.1% | [3] -0.2%

COc1ccc2cc(C(=O)OC(C)C)sc(=O)c2c1OC
inactive: [1] 0% | [2] 1.8% | [3] -5.8%

CCOC(=O)c1c(O)c2c([nH]c1=O)CCCC2
inactive: [1] 2.3% | [2] -1.4% | [3] -3.9%

N=c1nc(N2CCCCC2)cc(N)n1O
inactive: [1] -2.3% | [2] -0.7% | [3] 0.9%

CC(C)(C)NC[C@H](O)COc1nsnc1N1CCOCC1
inactive: [1] 0.1% | [2] 0% | [3] -3.8%

Cc1cc(=O)oc(C)c1C(=O)NCCC(C)C
inactive: [1] -1.3% | [2] -0.2% | [3] 4%

COc1ccc(C(=O)/C=C/c2ccc(OC(=O)c3cc(OC)c(OC)c(OC)c3)cc2)cc1
inactive: [1] 2.9% | [2] 0.3% | [3] -5%

COc1ccc(OC)c(NC2=C(Cl)C(=O)N(Cc3ccccc3)C2=O)c1
inactive: [1] 0% | [2] -2.2% | [3] -12.4%

O=C(COc1ccc(F)cc1)OCCN1CCOCC1
inactive: [1] 1.8% | [2] -1% | [3] -5.2%

COc1ccc2c(c1)c(CC(=O)O)c(C)n2C(=O)c1ccc(Cl)cc1
inactive: [1] 0.9% | [2] -1.5% | [3] -4.2%

OC(CCN1CCCC1)(c1ccccc1)C1CCCCC1 (stereo not given)
inactive: [1] -0.8% | [2] -0.7% | [3] -2.2%

O=C1C(Cc2ccccc2)NC(=S)N1c1ccccc1 (stereo not given)
inactive: [1] 3.8% | [2] 0.9% | [3] -7.8%

COc1cc(CNCc2ccc(OC)c(OC)c2OC)cc(OC)c1
inactive: [1] 0.5% | [2] -0.7% | [3] 5.3%

CN(CCc1cnn(C)c1)Cc1nc(CC2CC2)no1
inactive: [1] 0.2% | [2] 0.4% | [3] 7%

Cc1[nH]c2ccccc2c1/C=C/c1nc2ccccc2c(=O)n1CCO
inactive: [1] 0% | [2] -0.4% | [3] 0.2%

Reference: PubChem BioAssay
